These results are taken from PubChem BioAssay.

Activity calls are given as the source filed them.

One assay concerns the target Albumin (Bos taurus) (UniProt P02769). Kind of assay: bovine serum albumin binders on microarray, profiling panel, artefact control for SMM control protein annotation, biochemical, small-molecule microarray, Alexa647 label, 635/667 nm fluorescence (AID 1118).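 Note: score merges 667 nm emission intensity and signal-to-noise per printed compound spot.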 To be noted: BSA-A647 binding, fluorescence 635 nm, higher = more signal.
Assay [1] is described as follows: small-molecule microarray binders of probe aXIP, primary screen, biochemical, NeuroSMM set, 635/667 nm fluorescence (AID 1119).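 Note: probe is the protein aXip251-270 applied at 1 µg/mL to compound-printed slides; binding of probe to printed compounds measured as 667 nm fluorescence plus signal to noise.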 The following applies: higher = more signal, called active from +8 up or from −8 down.
The nature of assay [2]: small-molecule binders of probe aNOTCH3, primary screen, biochemical, small-molecule microarray, 635/667 nm fluorescence (AID 1120).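 Note: probe is a biotin-tagged antibody raised against NOTCH3 rather than NOTCH3 protein; score merges spot fluorescence near 667 nm with spot signal to noise.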 The following applies: higher = more signal.
Assay [3] is described as follows: small-molecule binders of probe aNOTCH2, primary screen, biochemical, small-molecule microarray, 635/667 nm fluorescence (AID 1121).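 Note: score merges feature fluorescence read at 667 nm with its signal to noise.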 The following applies: higher = more signal.
The target in assay [4] is Carbonic anhydrase 2 (Homo sapiens) (UniProt P00918). The assay is described as follows: CAII small-molecule binders, profiling panel, biochemical, small-molecule microarray, Alexa647-labelled CAII (AID 1122). To be noted: CAII-A647 binding fluorescence, higher = more signal.
Assay [5] can be described thus: COS7 lysate on small-molecule microarray, probe aHis, 635 nm (AID 1123).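 Note: z-score combines 667nm fluorescence intensity with signal-to-noise per printed compound spot.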 To be noted: COS7 cell lysate, fluorescence, higher = more signal.
Assay [6] is described as follows: compound binding in COS7 lysate, probe aLAP1, primary screen, cell lysate, small-molecule microarray (AID 1124).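 Note: lysate comes from COS7 cells expressing LAP1 and is applied at 0.3 µg/mL; score merges spot fluorescence near 667 nm with signal-to-noise over triplicate slides.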 The following applies: probe aLAP1, fluorescence, higher = more signal.
A further assay deals with Sam68 (KHDRBS1). Kind of assay: Sam68 small-molecule binders, primary screen, biochemical, small-molecule microarray, 635 nm fluorescence (AID 1125).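 Note: score merges 667 nm channel intensity with signal to noise over triplicate slides.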 The following applies: small-molecule microarray binding, higher = more signal.
In assay [7] the test system is Chordin-like protein 2 (CHRDL2). The assay is described as follows: CHRDL2 small-molecule binders, primary screen, biochemical, small-molecule microarray, 635 nm fluorescence (AID 1126).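 Note: printed compound slides probed with Chrdl2 protein at 4 µg/mL for 1 h at 4 C; score merges 667 nm emission intensity with signal to noise over three replicate slides.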 To be noted: small-molecule microarray binding, fluorescence 635 nm; higher = more signal.
For assay [8], the target named is Concanavalin-A (Canavalia ensiformis) (UniProt P02866). The assay is described as follows: ConA small-molecule binders, primary screen, artefact control for SMM control protein annotation, biochemical, small-molecule microarray, Alexa647 label, 635 nm (AID 1127).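 Note: z combines 667 nm emission intensity with signal-to-noise across three replicate slides.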 The following applies: ConA-A647 binding fluorescence, higher = more signal.
Sequence of Concanavalin-A (Canavalia ensiformis) (P02866 whole entry, looked up): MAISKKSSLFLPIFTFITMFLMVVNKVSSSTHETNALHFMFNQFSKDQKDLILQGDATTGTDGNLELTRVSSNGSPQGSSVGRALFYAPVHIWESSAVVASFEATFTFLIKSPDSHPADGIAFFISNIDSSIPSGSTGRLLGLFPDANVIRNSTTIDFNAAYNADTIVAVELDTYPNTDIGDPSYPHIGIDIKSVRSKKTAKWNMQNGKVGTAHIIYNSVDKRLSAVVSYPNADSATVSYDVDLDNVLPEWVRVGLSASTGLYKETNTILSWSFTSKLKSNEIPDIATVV
A short description of assay [9]: anti-His antibody binders, primary screen, artefact control for SMM control protein annotation, biochemical, small-molecule microarray, 635 nm fluorescence (AID 1128).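 Note: score merges feature fluorescence with signal-to-noise for each printed compound spot.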 The following applies: anti-His Alexa647 antibody binding, higher = more signal.
The test system of assay [10] is Human papillomavirus type 1a E7 protein (residues 1-88). The assay is described as follows: HPV1a E7 small-molecule binders, primary screen, biochemical, small-molecule microarray, residues 1-88, 635 nm (AID 1129). The following applies: small-molecule microarray binding, fluorescence 635 nm; higher = more signal.
Assay [11] has as its target Focal adhesion kinase 1 (Homo sapiens) (UniProt Q05397). Kind of assay: small-molecule microarray binders of FAK, primary screen, biochemical, 635/667 nm fluorescence, BSA, DTT (AID 1130).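 Note: composite of spot emission at 667 nm and signal to noise over triplicate slides.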 To be noted: PTK2 binding, 635 nm fluorescence, higher = more signal.
The subject of assay [12] is Fibrinogen (Alexa647-labelled). The assay is described as follows: fibrinogen binders on compound microarrays, profiling panel, artefact control for SMM control-protein annotation, biochemical, small-molecule microarray, 635/667 nm fluorescence (AID 1131).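 Note: z-score merges 667 nm fluorescence with per-spot signal-to-noise over triplicate slides.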 The following applies: fibrinogen-A647 binding fluorescence, higher = more signal.
The target in assay [13] is Follistatin (Homo sapiens) (UniProt P19883). The assay is described as follows: follistatin binders on small-molecule microarrays, primary screen, biochemical, small-molecule microarray, 635/667 nm fluorescence (AID 1132). The following applies: FST binding, 635 nm fluorescence, higher = more signal.
Sequence of Follistatin (Homo sapiens) (P19883 whole entry, looked up): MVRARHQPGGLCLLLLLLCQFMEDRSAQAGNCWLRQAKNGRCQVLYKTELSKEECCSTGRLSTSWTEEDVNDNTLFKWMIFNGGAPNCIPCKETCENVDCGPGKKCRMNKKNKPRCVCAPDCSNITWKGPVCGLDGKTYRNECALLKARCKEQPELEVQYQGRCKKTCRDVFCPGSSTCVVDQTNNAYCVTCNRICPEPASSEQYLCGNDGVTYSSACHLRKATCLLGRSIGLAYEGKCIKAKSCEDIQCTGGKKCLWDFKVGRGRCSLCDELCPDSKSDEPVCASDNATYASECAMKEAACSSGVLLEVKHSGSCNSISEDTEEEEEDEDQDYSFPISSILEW
Assay [14] addresses Fibroblast growth factor 2 (Homo sapiens) (UniProt P09038). The assay is described as follows: FGF2 binders on small-molecule microarrays, primary screen, biochemical, small-molecule microarray, 635/667 nm fluorescence (AID 1133). To be noted: small-molecule microarray binding, FGF2, fluorescence 635/667; higher = more signal.
The nature of assay [15]: mitochondrial membrane potential change in A549 cells, profiling panel, cell-based, JC-1 fluorescence, basal, 24 h, 100 nL (AID 1138).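 Note: A549 lung adenocarcinoma cells under basal conditions with no added stimulus; test concentration not given here.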 To be noted: higher = more signal.
The subject of another assay is Lefty1. Kind of assay: Lefty1 binders on small-molecule microarrays, primary screen, biochemical, small-molecule microarray, 635/667 nm fluorescence (AID 1139). The following applies: small-molecule microarray binding, fluorescence 635/667; higher = more signal.
Assay [16] has as its system wheat germ agglutinin (Triticum aestivum), Alexa647-labelled. Kind of assay: wheat germ agglutinin binders on compound microarrays, profiling panel, artefact control for SMM control-protein annotation, biochemical, small-molecule microarray, 635/667 nm fluorescence (AID 1140).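 Note: score merges 667 nm feature emission with signal to noise over triplicate slides.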 The following applies: WGA-A647 binding, 635 nm fluorescence, higher = more signal.
The target of assay [17] is Luciferin 4-monooxygenase (Photinus pyralis) (UniProt P08659). Kind of assay: firefly luciferase enzyme inhibitors, primary screen, biochemical, luminescence, purified enzyme, 2006 set (AID 1141).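 Note: cell-free assay with purified firefly luciferase at 100 ng per well in PBS; test concentration not given here.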 The following applies: SteadyGlo luminescence, 30 min, higher = more signal, called active from +8 up or from −8 down.
Sequence of Luciferin 4-monooxygenase (Photinus pyralis) (P08659 whole entry, looked up): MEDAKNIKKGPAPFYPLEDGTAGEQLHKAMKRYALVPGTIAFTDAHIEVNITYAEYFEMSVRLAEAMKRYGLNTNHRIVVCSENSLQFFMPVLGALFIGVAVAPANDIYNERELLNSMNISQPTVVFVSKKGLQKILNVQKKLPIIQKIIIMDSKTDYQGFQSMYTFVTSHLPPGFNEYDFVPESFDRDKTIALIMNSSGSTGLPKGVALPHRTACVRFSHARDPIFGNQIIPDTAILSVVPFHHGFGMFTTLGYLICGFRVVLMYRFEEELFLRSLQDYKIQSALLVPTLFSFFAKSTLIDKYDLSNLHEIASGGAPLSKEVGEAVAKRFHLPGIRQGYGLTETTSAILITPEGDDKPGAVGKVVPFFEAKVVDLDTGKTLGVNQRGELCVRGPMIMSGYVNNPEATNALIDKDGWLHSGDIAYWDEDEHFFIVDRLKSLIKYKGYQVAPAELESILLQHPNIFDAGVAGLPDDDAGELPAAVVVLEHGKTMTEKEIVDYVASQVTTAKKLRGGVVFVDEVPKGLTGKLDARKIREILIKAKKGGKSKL

Sequence of Albumin (Bos taurus) (P02769 whole entry, looked up): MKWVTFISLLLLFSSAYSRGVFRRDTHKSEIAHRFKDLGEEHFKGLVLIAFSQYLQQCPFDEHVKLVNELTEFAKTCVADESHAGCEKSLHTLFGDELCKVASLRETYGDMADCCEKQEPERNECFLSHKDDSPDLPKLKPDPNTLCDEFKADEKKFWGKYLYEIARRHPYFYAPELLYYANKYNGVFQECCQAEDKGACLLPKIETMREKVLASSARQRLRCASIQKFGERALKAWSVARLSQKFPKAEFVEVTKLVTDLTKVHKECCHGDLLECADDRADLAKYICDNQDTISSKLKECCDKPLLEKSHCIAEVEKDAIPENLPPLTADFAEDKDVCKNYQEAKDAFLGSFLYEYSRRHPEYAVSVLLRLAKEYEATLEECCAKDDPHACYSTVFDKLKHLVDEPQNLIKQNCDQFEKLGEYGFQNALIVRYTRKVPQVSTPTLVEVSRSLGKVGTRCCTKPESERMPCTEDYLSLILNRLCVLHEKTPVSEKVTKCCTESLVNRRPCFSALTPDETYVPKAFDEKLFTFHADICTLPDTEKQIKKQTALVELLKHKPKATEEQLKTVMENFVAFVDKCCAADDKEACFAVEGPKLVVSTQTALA
Sequence of Focal adhesion kinase 1 (Homo sapiens) (Q05397 whole entry, looked up): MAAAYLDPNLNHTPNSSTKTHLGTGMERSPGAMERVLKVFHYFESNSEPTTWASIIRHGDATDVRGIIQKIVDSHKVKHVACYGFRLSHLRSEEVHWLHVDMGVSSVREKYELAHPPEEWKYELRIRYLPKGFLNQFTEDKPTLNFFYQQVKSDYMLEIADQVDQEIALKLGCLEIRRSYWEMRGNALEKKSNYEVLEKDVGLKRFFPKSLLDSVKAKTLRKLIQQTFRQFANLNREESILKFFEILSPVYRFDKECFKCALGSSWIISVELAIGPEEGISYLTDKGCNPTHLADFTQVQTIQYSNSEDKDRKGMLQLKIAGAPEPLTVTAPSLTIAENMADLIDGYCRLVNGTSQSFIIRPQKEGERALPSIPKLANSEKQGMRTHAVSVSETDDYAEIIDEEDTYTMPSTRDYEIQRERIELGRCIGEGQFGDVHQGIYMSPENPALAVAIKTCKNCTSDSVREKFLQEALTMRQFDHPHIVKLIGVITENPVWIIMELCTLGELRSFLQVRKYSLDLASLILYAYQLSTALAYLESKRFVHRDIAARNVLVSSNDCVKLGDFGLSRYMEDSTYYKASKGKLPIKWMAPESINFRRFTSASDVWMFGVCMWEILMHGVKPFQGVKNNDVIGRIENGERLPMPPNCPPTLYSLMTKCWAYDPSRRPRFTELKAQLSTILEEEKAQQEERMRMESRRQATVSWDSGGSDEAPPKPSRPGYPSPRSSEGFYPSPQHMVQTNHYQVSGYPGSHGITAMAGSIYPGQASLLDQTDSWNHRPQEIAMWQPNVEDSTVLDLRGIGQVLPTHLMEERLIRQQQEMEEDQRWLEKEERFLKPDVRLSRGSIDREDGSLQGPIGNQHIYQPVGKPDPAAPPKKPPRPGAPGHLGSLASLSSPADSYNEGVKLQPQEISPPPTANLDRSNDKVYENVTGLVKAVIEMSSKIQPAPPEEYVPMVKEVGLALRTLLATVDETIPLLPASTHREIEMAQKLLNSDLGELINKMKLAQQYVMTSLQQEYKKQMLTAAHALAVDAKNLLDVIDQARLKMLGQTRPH
Sequence of Fibroblast growth factor 2 (Homo sapiens) (P09038 whole entry, looked up): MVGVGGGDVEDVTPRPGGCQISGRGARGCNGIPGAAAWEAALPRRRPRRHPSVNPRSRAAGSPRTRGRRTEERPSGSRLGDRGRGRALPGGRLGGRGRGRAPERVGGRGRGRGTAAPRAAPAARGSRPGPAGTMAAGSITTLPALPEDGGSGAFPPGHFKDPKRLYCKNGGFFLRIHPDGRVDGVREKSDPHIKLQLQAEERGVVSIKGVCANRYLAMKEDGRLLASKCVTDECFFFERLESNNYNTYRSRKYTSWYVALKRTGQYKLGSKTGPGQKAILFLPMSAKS

As to `O=C1c2ccccc2[C@@]2(Cc3ccccc3N(CC(F)(F)F)C2=O)[C@H](c2ccc(CO)cc2)N1Cc1ccccc1C(F)(F)F`, the composite z-score with Albumin (Bos taurus) was -1.22; in assay [2], -0.0647; in assay [3], -0.159; in assay [4], 0.272; in assay [5], -0.229; in assay [6], 0.134. The composite z-score in the assay with Sam68 (KHDRBS1) was -0.142; in assay [7] it was -2.04; in assay [8] it was -1.83; in [9] it was -1.58; in assay [10] it was -2.19; in assay [11] it was -0.795. Moreover, the composite z-score is -1.47 in [12]; -2.04 in assay [13]; -0.882 in assay [14]; -1.87 with Lefty1; -1.69 in assay [16]. In [1], the composite Z-score is 0.112 (inactive). For the same compound, the results for the z-score in [15] and in [17] were 0.972 and -0.903 (inactive), respectively.
Turning to `CC(C)N1C(=O)c2ccccc2[C@@H](C(=O)NCc2ccccc2)[C@@H]1c1ccc(CO)cc1`, the composite z-score with Albumin (Bos taurus) was -2.18; in [2], -0.27; in [3], -0.162; in assay [4], 0.741; in [5], 1.51; in [6], 0.409. The composite z-score was 0.0504 with Sam68 (KHDRBS1); -0.184 in [7]; -1.07 in assay [8]; -1.36 in [9]; 0.369 in [10]; 0.427 in assay [11]. Further, the composite z-score was -1.22 in assay [12]; 0.815 in assay [13]; 0.82 in assay [14]; -1.28 in the assay on Lefty1; -1.51 in assay [16]. Further, in [1], the composite Z-score was 0.335 (inactive). Besides, the z-score in assay [15] was 1.64; in assay [17], -0.886 (inactive).
`COCCCNC(=O)[C@@]1(Cc2ccccc2)N=C(c2ccc(OCCCO)cc2)O[C@H]1c1ccccc1N=[N+]=[N-]`: the composite z-score in the assay with Albumin (Bos taurus) is 0.765; in assay [2], 0.385; in assay [3], 0.0538; in [4], 0.405; in [5], 0.877; in assay [6], 0.516. Also, the composite z-score was 0.846 with Sam68 (KHDRBS1); -0.297 in assay [7]; 0.0647 in assay [8]; 0.644 in [9]; 1.16 in [10]; 0.635 in assay [11]. Further, the composite z-score in assay [12] amounted to 0.881; in assay [13], 1.48; in [14], 1.58; with Lefty1, 0.269; in [16], 1.15. The composite Z-score in [1] was -0.597 (inactive). Also, the z-score was 2.03 in assay [15] and -4.34 (inactive) in assay [17].
`COc1ccc([Si](C)(C)[C@@H]2[C@@H](CCn3cc(CCO)nn3)O[C@]3(C(=O)N(Cc4ccc(N5C(=O)c6cccc7cccc5c67)cc4)c4ccccc43)[C@H]2C)cc1`: the composite z-score is 0.651 with Albumin (Bos taurus); 0.102 in assay [2]; -0.061 in assay [3]; 0.356 in assay [4]; 0.961 in [5]; 0.234 in assay [6]. Moreover, the composite z-score worked out at 1.1 in the assay with Sam68 (KHDRBS1); 0.157 in [7]; 1.12 in assay [8]; 1.51 in [9]; 0.914 in [10]; 0.87 in assay [11]. The composite z-score in [12] came out at 0.688; in [13], 0.499; in [14], 0.103; with Lefty1, 0.518; in assay [16], 1.2. Further, the composite Z-score in [1] was 0.722 (inactive). For the same compound, the z-score in [15] was -0.37; in assay [17], -0.685 (inactive).
Turning to `C=CCNC(=O)[C@@H]1[C@H]2C(=O)O[C@H](c3ccccc3)[C@H](c3ccccc3)N2[C@H](c2ccc(O)cc2)[C@@]12C(=O)N(C(=O)OCCOC)c1ccc(C#Cc3ccc(OC)cc3)cc12`, the composite z-score with Albumin (Bos taurus) is -0.0706; in [2], 0.13; in assay [3], 0.0406; in assay [4], 0.484; in assay [5], 1.46; in [6], 0.478. The composite z-score in the assay with Sam68 (KHDRBS1) was determined as 1.32; in [7] it was 0.455; in [8] it was 1.12; in [9] it was 0.539; in assay [10], 1.13; in assay [11], 1.68. Moreover, the composite z-score in [12] worked out at 0.8; in assay [13], 0.949; in [14] it was 0.915; with Lefty1, 0.544; in assay [16], 1.06. For the same compound, the composite Z-score in [1] is 0.574 (inactive). The z-score in assay [15] is -0.0671; in assay [17], -1.23 (inactive).
In the case of `COCCCNC(=O)[C@@]1(C)c2ccccc2C(=O)N(Cc2cc(F)cc(C(F)(F)F)c2)[C@H]1c1ccc(CO)cc1`, the composite z-score was -1.33 with Albumin (Bos taurus); -0.336 in assay [2]; -0.126 in assay [3]; 0.74 in assay [4]; 2.01 in [5]; 0.346 in [6]. Besides, the composite z-score in the assay with Sam68 (KHDRBS1) was 0.0363; in assay [7], -1.94; in assay [8], -0.453; in [9], -0.224; in assay [10], -1.01; in [11] it was -0.706. Moreover, the composite z-score in assay [12] is -1.61; in [13], -1.48; in [14] it was -0.521; in the assay on Lefty1 it was -1.73; in assay [16], -1.26. Moreover, in assay [1], the composite Z-score was 0.0737 (inactive). Further, the figures for the z-score in assay [15] and in [17] were 1.25 and -1.13 (inactive), respectively.
